From PubChem BioAssay AID624330 (Southern Research Specialized Biocontainment Screening …, 2012)
In all, about 340,000 compounds went through this assay and about 2,100 (0.62%) were called active.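 Rule for the calls: active = first-screen hits whose inhibition reached a set limit at any dose in the follow-up dose series; inconclusive = inhibition above the set first-screen limit but never retested; inactive = the rest.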 The list is a sample of the results. Potency and affinity values are given separately.

These compounds were tested against Rac GTPase-activating protein 1 (Homo sapiens) (UniProt Q9H0H5) (assay: blockers of MgcRacGAP-driven Rac1 GTP hydrolysis – biochemical, ADP Hunter fluorescence, primary and confirmatory, confirmation (AID 624330;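 note: fluorescence reports GDP produced by GAP-driven GTP hydrolysis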)). Settings: MgcRacGAP-stimulated Rac1 GTP hydrolysis, at 30 µM, hits give high values, GST-tagged Rac1 F28L mutant substrate.
Chain of Rac GTPase-activating protein 1 (Homo sapiens) (Q9H0H5 whole entry, looked up): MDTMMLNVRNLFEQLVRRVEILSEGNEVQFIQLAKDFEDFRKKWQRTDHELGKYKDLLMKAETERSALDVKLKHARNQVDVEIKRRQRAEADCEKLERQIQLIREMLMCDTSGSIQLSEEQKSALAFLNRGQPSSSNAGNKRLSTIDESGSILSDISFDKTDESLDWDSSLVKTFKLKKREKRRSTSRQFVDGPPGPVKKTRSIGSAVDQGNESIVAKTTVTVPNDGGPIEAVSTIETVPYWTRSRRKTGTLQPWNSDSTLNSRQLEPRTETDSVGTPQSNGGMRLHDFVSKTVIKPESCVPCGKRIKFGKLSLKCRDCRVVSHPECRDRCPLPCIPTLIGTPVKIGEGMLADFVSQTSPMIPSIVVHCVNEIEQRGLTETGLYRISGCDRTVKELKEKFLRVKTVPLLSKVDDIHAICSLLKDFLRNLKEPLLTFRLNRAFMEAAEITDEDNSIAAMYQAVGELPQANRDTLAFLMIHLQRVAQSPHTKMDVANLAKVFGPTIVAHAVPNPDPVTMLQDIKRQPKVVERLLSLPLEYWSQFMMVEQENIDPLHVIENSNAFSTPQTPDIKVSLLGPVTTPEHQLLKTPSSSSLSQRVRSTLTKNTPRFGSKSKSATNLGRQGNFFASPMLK

inhibition, inactive:
Cc1ccc(C)c(NC(=O)CN(C)C(=O)c2cc([N+](=O)[O-])ccc2N2CCOCC2)c1 5.45%
Cc1ccc(SCC(=O)OCC(=O)N(CC(C)C)C2CCS(=O)(=O)C2)cc1C (centres undefined) 9.24%
O=C(COC(=O)COc1ccc(Cl)cc1Br)NC1CC1 -1.39%
O=C(NCCN1CCOCC1)c1ccc(CS(=O)c2ccccc2Cl)o1 (centres undefined) -0.13%
COc1ccc(N2CCN(Cc3nc4sc(C)c(C)c4c(=O)[nH]3)CC2)cc1 -6.7%
COc1ccc(/C=C2/NC(=O)N(Cc3ccccc3F)C2=O)cc1OC 5.3%
COc1cc(/C=C2/NC(=O)N(Cc3ccccc3F)C2=O)cc(OC)c1O 26.3%
CSc1ccc(CN2CCC(n3nccc3NC(=O)C3CCOC3)CC2)cc1 (centres undefined) 3.42%
CC(=O)Nc1ccc(NC(=O)CCc2ccc(C)o2)cc1 10.6%
Cc1ccc(NC(=O)CCc2ccc(C)o2)cc1 -3.13%
Cc1ccc[n+](CC(=O)Nc2ccc(C)c(C)c2)c1 -1.74%
CC(=O)c1ccc(NC(=O)C[n+]2cccc(C)c2)cc1 8.06%
CCOC(=O)C1C(c2cc(OC)c(O)c(OC)c2)NC(=S)NC1(O)C(F)(F)F (centres undefined) 4.21%
Cc1ccc(CNC(=O)C(c2ccccc2)c2ccccc2)cc1 6.74%
COc1ccc(S(=O)(=O)NNC(=O)c2cc3ccccc3o2)cc1 9.6%
O=C(NC1CC1)c1cc(F)c(F)cc1Cl 6.75%
O=C(/C=C/c1ccc(Br)o1)Nc1nccs1 -0.09%
Nc1ccc2c(c1)OC1(CCCCC1)O2 22.8%
O=C(Nc1ccc2c(c1)OC1(CCCC1)O2)C1CC1 9.85%
CC(O)[C@H]1CNC(=O)C(=O)N1CCc1cccc(F)c1 (some centres undefined) 5.42%
COc1cc(CN2CCC(C(=O)N3CCN(c4ccccc4F)CC3)CC2)cc(OC)c1O 23.4%
CCOc1ccc(CN2CCC(C(=O)N3CCN(c4ccccc4F)CC3)CC2)cc1OC 23.7%
O=C(C1CC1)N1CCN(Cc2ccccc2)CC1 7.23%
COc1ccccc1N1CCN(Cc2ccc(Br)o2)CC1 29.6%
CCN1CCN(C(=O)C2CCN(Cc3cc(Cl)ccc3O)CC2)CC1 12.1%
COc1cc(CN2CCN(c3cccc(C)c3C)CC2)cc(OC)c1O 27%
COc1ccccc1N1CCN(Cc2ccsc2)CC1 25.3%
COc1ccc(CN2CCC(C(=O)N3CCN(c4ccccc4F)CC3)CC2)cc1OC 8.86%
CCC(C)NC(=O)C1c2ccccc2C(=O)N1Cc1ccc(F)cc1 (centres undefined) 8.48%
COc1ccc(NC(=O)CCCC(=O)O)cc1Cl 4.87%
CC(=O)c1ccc(S(=O)(=O)NCCC(=O)OC(C)C(=O)Nc2ccc(F)cc2)cc1 (centres undefined) 5.33%
N#C/C(=C\c1cn(CC(=O)N2CCCCC2)c2ccccc12)C(=O)NCc1ccc2c(c1)OCO2 8.24%
Cc1cc(NC(=O)c2ccc(C#N)cc2)n(-c2ccccn2)n1 4.99%
N#Cc1ccc(OCc2nnc(SCC(=O)N3CCCc4ccccc43)n2-c2ccccc2)cc1 3.45%
CCCCN(C)CCNC(=O)Cn1c(=O)sc2ccccc21 5.94%
NC(N)=Nc1ccc(C=C2C=Cc3ccccc32)cc1 1.28%
C=CCN(CC=C)Cc1nc(N)nc(Nc2ccccc2C)n1 6.1%
CCOC(=O)CN=C1CC(C)(C)CC2=C1Sc1ncnc(N(C)C)c1N2 6.53%
CC1(C)CC(=O)C([N+](=O)[O-])=C(NCCCC(=O)O)C1 6.3%
Cc1ccc(S(=O)(=O)/N=C/N(C)C)cc1 4.85%
O=C(NCc1ccco1)c1ccc(S(=O)(=O)N2CCOCC2)cc1 12.1%
CCOC(=O)c1ccc(NC(=O)Nc2c(C)nn(C)c2C)cc1 6.05%
CC1CC(=O)N(c2ccc(NCCc3ccccc3)c([N+](=O)[O-])c2)C1=O (centres undefined) 12.4%
COc1ccc(CCNc2ccc(N3C(=O)CC(C)C3=O)cc2[N+](=O)[O-])cc1 (centres undefined) 3.45%
COCCNC(=O)C1CCCN(S(=O)(=O)c2c(C)noc2/C=C/c2cccs2)C1 (centres undefined) 5.26%
Cc1cc(Cc2cc(C)c(N)cc2C)c(C)cc1N 11.3%
Cc1cc(C)c(N)cc1C 5.41%
COc1ccc(S(=O)(=O)N(C)C[C@H]2Oc3c(NC(=O)C4CC4)cccc3C(=O)N([C@H](C)CO)C[C@@H]2C)cc1 13.9%
CC(=O)c1c(Nc2cccc(F)c2)oc(C)cc1=O 8.68%
CCc1ccc(Nc2oc(C)cc(=O)c2C(C)=O)cc1 2.6%
O=C(c1cccc(NS(=O)(=O)c2ccc(Br)cc2)c1)N1CCN(c2ccccc2O)CC1 -1.11%
CC(O)CNc1nc2ccccc2n1CC(=O)NC12CC3CC(CC(C3)C1)C2 (centres undefined) -6.35%
O=C(Nc1ccccc1)c1cccc(NC(=O)c2ccco2)c1 11.5%
O=[N+]([O-])c1ccccc1OCCCNCc1ccccc1 21.2%
Cc1cc(OCCOCCN(C)C)ccc1Cl 9.69%
Clc1cccc(Cl)c1OCCOCCNCc1ccccc1 22.1%
CCc1cc(OCCCCNCc2ccccc2)ccc1Cl 28.9%
CCCOc1ccc(OCCOCCNCc2ccccc2)cc1 19.2%
CCOc1ccc(OCCOCCNCCOC)cc1 12.8%
O=[N+]([O-])c1ccccc1OCCOc1ccccc1[N+](=O)[O-] 7.67%
Cc1cc(Cl)cc(C)c1OCCNCc1ccccc1 26.3%
CC1(c2nnc(-c3cccc(Cl)c3)o2)CC(c2ccccc2)=NO1 (centres undefined) 6.54%
CCN(CC)CCCNC(=O)C1CCCN(c2nnc(N3CCCC3=O)s2)C1 (centres undefined) 8.15%
Cc1ccccc1C(=O)N1CCC(C(=O)Nc2ccccn2)CC1 3.54%
CC1CCCC(C)N1CC(O)COC1CCC(C(C)(C)C)CC1 (centres undefined) 8.37%
CC(C)(C)c1cccc(OCCCSc2ncccn2)c1 4.61%
O=C(N/C(=C/c1ccc(Br)cc1)C(=O)N1CCCCC1)c1ccccc1F 8.71%
Cc1cc(C)c(C)c(OCCOCCNCc2ccccc2)c1 17.1%
C=CCNCCCCOc1c(Cl)cc(C)cc1Br 29.7%
Cc1cc(C)c(OCCCNCc2ccccc2)c(Br)c1 26.8%
COCCNCCCCOc1c(Cl)cc(C)cc1Br 27.8%
Cc1cc(Cl)c(OCCCNCc2ccccc2)c(Br)c1 30.3%
Cc1ccc(OCCNCc2ccccc2)c(C)c1 20.6%
Cc1cc(C(=O)CSc2ccc3c(c2)OCCO3)c(C)n1C1CC1 6.62%
COc1ccc(C(=O)/C=C/c2ccccc2OC)c(OC(=O)c2ccc([N+](=O)[O-])cc2)c1 8.99%
COc1cccc(C2C(C(=O)c3cccs3)=C(O)C(=O)N2CCN2CCOCC2)c1 (centres undefined) -8.26%
O=C(NCc1ccccc1Cl)C1CCC(=O)N1Cc1ccc(F)cc1 (centres undefined) 11.4%
CN(CCOc1ccccc1)C(=S)Nc1ccc(OC(F)F)cc1 5.1%
O=C(c1ccc(Cl)cc1)N1CCN(C(=O)C2CCCCC2)CC1 7.43%
O=C1N/C(=C/c2ccc(Br)cc2)C(O)=C1C=NCc1ccccc1 3.27%
O=C1N/C(=C\c2ccccc2)C(O)=C1C=NCc1ccccc1 3.17%
COc1cc(NC(=O)CN2CCC(C(N)=O)(N3CCCCC3)CC2)c(OC)cc1Cl 0.16%
CCOc1ccc(/C=N/NC(=O)c2c(-c3ccccc3)noc2C)cc1 10.9%
COc1cc(/C=N/NC(=O)c2c(-c3ccccc3)noc2C)cc(OC)c1OC 7.95%
Cc1onc(-c2ccccc2)c1C(=O)N/N=C/c1cccc(O)c1 8.34%
CCCOc1ccc(/C=N/NC(=O)c2c(-c3ccccc3)noc2C)cc1OC 7.42%
CCOC(=O)c1c(C)n(C)c2cc(Br)c(C)cc12 -1.61%
CCc1nnc(NS(=O)(=O)c2ccc(N=Cc3c(C)[nH]n(-c4cccc(Cl)c4)c3=O)cc2)s1 9.47%
Cc1nn(C)cc1CNC(=O)c1ccccc1Br -6.9%
CC(Oc1ccc2ccc(=O)oc2c1)C(=O)c1ccccc1 (centres undefined) 8.03%
NCCNC(=O)c1c(NC(=O)c2ccccc2)sc2c1CCCC2 10.3%
CN(C)CCNC(=O)c1c(NC(=O)c2ccccc2)sc2c1CCCC2 11.8%
CCCC(=O)Nc1cc(C)c(NC(=O)c2ccncc2)cn1 1.4%
CCOc1ccccc1NC(=O)COC(=O)C1CCC1 6.3%
O=C1CCCC(=O)C1=Cc1c[nH]c2ccccc12 8.99%
O=C(O)Cn1cc(/C=C2\SC(=O)N(c3ccccc3)C2=O)c2ccccc21 0.86%
O=C1OC2(CCCC2)OC(=O)C1=Cc1c[nH]c2ccccc12 10.5%
O=C(O)Cn1cc(/C=C2/NC(=O)N(c3ccc(Cl)cc3)C2=O)c2ccccc21 8.99%
Clc1ccc(-c2csc(Nc3ccccc3)[n+]2Cc2ccco2)c(Cl)c1 4.62%
